Records with an inconclusive call do not appear. Entries that show only a call come without a potency. Calls of active or inactive are those of the source. The call rests on the fitted dose curve; in most records, active means well fitted curve in the direction sought with a large enough effect; inconclusive means small, poorly fitted or top-dose-only effect, or another doubt; inactive means no such curve, though single readings can be large; an effect the other way counts as inactive or inconclusive. Where a SMILES comes first, the peptide text is derived from it. [ ]: non-standard residue; d: D form.
Assay: P-glycoprotein substrates identified in KB-3-1 adenocarcinoma cell line, qHTS therapeutic library screen (AID 1346986); further: nearly all actives have a fitted effect of over 60% in size
Details: KB-3-1 parental cells viability, CellTiter-Glo, 72 h; series mostly up to 44.5 µM; activity change, negative = cytotoxicity: at the top concentration
Procedure, shortened: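 KB-3-1 parental and colchicine-selected P-gp-overexpressing KB-8-5-11 cells (colchicine omitted during assay), 500 cells/well, dosed in dose-response for 72 h at 37 °C; CellTiter-Glo luminescence. Cytotoxic: curve class -1.1 to -2.4, max response >50%, AC50 < 10 uM.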

Row | Structure (SMILES) | outcome
1 | CC(=O)N[C@H](Cc1ccc(O)cc1)C(=O)N[C@H](CCCN=C(N)N)C(=O)N[C@H](Cc1ccccc1)C(N)=O (Ac-[dY]-[dR]-[dF]-NH2) | inactive
2 | C/C=C(\C)C(=O)O[C@H]1[C@H](O)[C@]2(COC(C)=O)[C@H](O)C[C@]3(C)C(=CCC4[C@@]5(C)CC[C@H](O[C@@H]6O[C@H](C(=O)O)[C@@H](O[C@@H]7O[C@H](CO)[C@@H](O)[C@H](O)[C@H]7O)[C@H](O)[C@H]6O[C@@H]6O[C@H](CO)[C@@H](O)[C@H](O)[C@H]6O)[C@](C)(CO)C5CC[C@]43C)[C@@H]2CC1(C)C (stereo not given in full) | inactive [at 9.29 µM]
3 | CC1(C)CCC2(C(=O)OC3OC(COC4OC(CO)C(O)C(O)C4O)C(O)C(O)C3O)CCC3(C)C(=CCC4C5(C)CCC(O)C(C)(C(=O)O)C5CCC43C)C2C1O (stereo not given) | inactive [at 9.29 µM]
4 | CC(=O)OC[C@@]12[C@@H](OC(C)=O)C[C@@H](C)[C@](C)([C@@H]3C[C@H]4C=CO[C@H]4O3)[C@H]1CCC[C@]21CO1 | inactive [at 17.4 µM]
5 | COC1CC(=O)CCC(C)OC(=O)CC1O (stereo not given) | inactive
6 | COc1ccc2c(c1O)OC[C@H]1c3ccc(O)cc3O[C@@H]21 | inactive
7 | COc1ccccc1[C@@H]1C2=C(CC(C)(C)CC2=O)Nc2n[nH]c(C(F)(F)F)c21 | inactive
8 | CNC(=O)O[C@H]1COc2ccc(N3CCN(C4COC4)CC3)cc2[C@@H]1NC(=O)c1ccc(F)cc1 | inactive
9 | COc1c(C)c(OCC=C(C)C)cc2c1C(=O)NC2=O | inactive
10 | COc1ccc(/C=C/C(=O)O[C@H]2[C@@H]3C=CO[C@@H](O[C@@H]4O[C@H](CO)[C@@H](O)[C@H](O)[C@H]4O)[C@@H]3[C@@]3(CO)O[C@@H]23)cc1O | inactive [at 17.4 µM]
11 | O=C1NC(=Nc2ccccc2F)S/C1=C\c1ccc(C(=O)O)cc1 | inactive
12 | CC1CC(O)C2(C)C(C(=O)O)=CCCC2C1(C)CCc1ccoc1 (stereo not given) | inactive
13 | CCn1cc(C2=NOC(C(=O)Nc3c(C)n(C)n(-c4ccccc4)c3=O)C2)c(C)n1 (stereo not given) | inactive
14 | C[C@@H]1CC[C@]2(C(=O)O)CC[C@]3(C(=O)O)C(=CCC4[C@@]5(C)CC[C@H](O[C@@H]6O[C@@H](C)[C@H](O[C@@H]7O[C@H](CO)[C@@H](O)[C@H](O)[C@H]7O)[C@@H](O)[C@H]6O)C(C)(C)C5CC[C@]43C)C2[C@H]1C (stereo not given in full) | inactive [at 17.4 µM]
15 | COc1cccc(-c2ccc([C@@H](Oc3cc(-c4ccc(C[C@H](N)C(=O)O)cc4)nc(N)n3)C(F)(F)F)cc2)c1 | inactive
16 | CC(=O)O[C@@H]1[C@H]2[C@@H](OC(=O)c3ccccc3)[C@@H](C)C[C@]2(O)[C@H](OC(C)=O)[C@@]2(C)[C@@H]3CC(C)(C)C(=O)[C@]3(OC(C)=O)C[C@@]12C | inactive [at 17.4 µM]
17 | OCCc1ccc(O[C@@H]2O[C@H](CO)[C@@H](O)[C@H](O)[C@H]2O)c(O)c1 | inactive
18 | Cc1cc(O)c(C(C)C)cc1O[C@@H]1O[C@H](CO)[C@@H](O)[C@H](O)[C@H]1O | inactive
19 | CCC1CC2C(C)=CC3CCCCC3C2(C)C2(OC(=O)C(C)(O)OC2=O)O1 (stereo not given) | inactive
20 | NCCCC[C@H](NC(=O)[C@@H]1Cc2ccccc2CN1C(=O)CCC(=O)c1ccccc1)C(=O)NCC(c1ccccc1)c1ccccc1 | inactive
21 | CC(C)=CCC[C@](C)(O[C@@H]1O[C@H](CO[C@@H]2OC[C@@H](O)[C@H](O)[C@H]2O)[C@@H](O)[C@H](O)[C@H]1O)[C@H]1CC[C@]2(C)[C@@H]1[C@H](O)C[C@@H]1[C@@]3(C)CC[C@H](O[C@@H]4O[C@H](CO)[C@@H](O)[C@H](O)[C@H]4O[C@@H]4O[C@H](CO)[C@@H](O)[C@H](O)[C@H]4O)C(C)(C)[C@@H]3CC[C@]12C | inactive [at 17.4 µM]
22 | C=C(C)[C@H]1C[C@@H](O)C(=C)CC[C@@H](O)C(=C)[C@@H](O)C1 | inactive
23 | COc1cc(-c2cccc(O)c2)cc2c1OCO2 | inactive
24 | COc1c2c(c(C)c3c1C(=O)OC3)O[C@@]1(C)C[C@@H](O)[C@]34O[C@](OC)(CC[C@]3(C)[C@H]1C2)OC4(C)C | inactive [at 17.4 µM]
25 | O=C(O[C@@H]1O[C@H](CO)[C@@H](O)[C@H](O)[C@H]1O)c1c(O)cc(O)cc1/C=C/c1ccccc1 | inactive [at 17.4 µM]
26 | COc1cc(C2c3cc(O)c(OC)cc3CC(CO)C2CO)ccc1O (stereo not given) | inactive
27 | C=C1C(=O)O[C@H]2[C@H]1[C@@H](OC(=O)C(C)CO)C[C@@]1(C)[C@H](O)CCC(=O)[C@H]21 (stereo not given in full) | inactive
28 | CC1CCC23COC(=O)C2=CC(O)CC3C1(C)CCC1=CC(=O)OC1O (stereo not given) | inactive

Assay: P-glycoprotein substrates identified in KB-8-5-11 adenocarcinoma cell line, qHTS therapeutic library screen (AID 1346987); further: nearly all actives have a fitted effect of over 65% in size; further: potency means the concentration at half of the fitted maximal effect
Details: KB-8-5-11 (P-gp overexpressing) viability, CellTiter-Glo, 72 h; series mostly up to 44.5 µM; activity change, negative = cytotoxicity: at the top concentration
Procedure, shortened: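 KB-8-5-11, a colchicine-selected P-gp-overexpressing KB-3-1 subline, was grown without colchicine for the assay. Cells were seeded at 500 cells/well, dosed in concentration-response and incubated 72 h at 37 degree C, 5% CO2. Viability was read by CellTiter-Glo luminescence.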

Row | Structure (SMILES) | activity change, negative = cytotoxicity | outcome | Potency
29 | CCCCCCCCCCCCCCCCCCOP(=O)([O-])OC1CC[N+](C)(C)CC1 | 3.18% [at 17.3 µM] (inactive) |  | 
30 | CC1(C)CCC2(C(=O)OC3OC(COC4OC(CO)C(O)C(O)C4O)C(O)C(O)C3O)CCC3(C)C(=CCC4C5(C)CCC(O)C(C)(C(=O)O)C5CCC43C)C2C1O (stereo not given) |  | inactive [at 9.29 µM] | 
31 | COC1CC(=O)CCC(C)OC(=O)CC1O (stereo not given) |  | inactive | 
32 | CNC(=O)O[C@H]1COc2ccc(N3CCN(C4COC4)CC3)cc2[C@@H]1NC(=O)c1ccc(F)cc1 |  | inactive | 
33 | COc1c(C)c(OCC=C(C)C)cc2c1C(=O)NC2=O | -5.18% (inactive) |  | 
34 | O=C1NC(=Nc2ccccc2F)S/C1=C\c1ccc(C(=O)O)cc1 |  | inactive | 
35 | CC1CC(O)C2(C)C(C(=O)O)=CCCC2C1(C)CCc1ccoc1 (stereo not given) | 1.56% (inactive) |  | 
36 | COc1cccc(-c2ccc([C@@H](Oc3cc(-c4ccc(C[C@H](N)C(=O)O)cc4)nc(N)n3)C(F)(F)F)cc2)c1 |  | inactive | 
37 | Cc1nnc(C(C)C)n1C1CC2CCC(C1)N2CC[C@H](NC(=O)C1CCC(F)(F)CC1)c1ccccc1 (stereo not given in full) |  | inactive | 
38 | CCC1CC2C(C)=CC3CCCCC3C2(C)C2(OC(=O)C(C)(O)OC2=O)O1 (stereo not given) |  | inactive | 
39 | NCCCC[C@H](NC(=O)[C@@H]1Cc2ccccc2CN1C(=O)CCC(=O)c1ccccc1)C(=O)NCC(c1ccccc1)c1ccccc1 |  | inactive | 
40 | CC(C)=CCC[C@](C)(O[C@@H]1O[C@H](CO[C@@H]2OC[C@@H](O)[C@H](O)[C@H]2O)[C@@H](O)[C@H](O)[C@H]1O)[C@H]1CC[C@]2(C)[C@@H]1[C@H](O)C[C@@H]1[C@@]3(C)CC[C@H](O[C@@H]4O[C@H](CO)[C@@H](O)[C@H](O)[C@H]4O[C@@H]4O[C@H](CO)[C@@H](O)[C@H](O)[C@H]4O)C(C)(C)[C@@H]3CC[C@]12C | 4.02% [at 17.3 µM] (inactive) |  | 
41 | COc1cc(-c2cccc(O)c2)cc2c1OCO2 |  | inactive | 
42 | O=C(O[C@@H]1O[C@H](CO)[C@@H](O)[C@H](O)[C@H]1O)c1c(O)cc(O)cc1/C=C/c1ccccc1 |  | inactive [at 17.3 µM] | 
43 | COc1cc(C2c3cc(O)c(OC)cc3CC(CO)C2CO)ccc1O (stereo not given) | -3.72% (inactive) |  | 
44 | CN(NC(=O)CC(=O)NN(C)C(=S)c1ccccc1)C(=S)c1ccccc1 |  |  | 51.7 nM (active)
45 | CC1CCC23COC(=O)C2=CC(O)CC3C1(C)CCC1=CC(=O)OC1O (stereo not given) |  | inactive | 
